PubChem BioAssay (NCATS)
Inconclusive results are not listed. Calls of active or inactive are those of the source. Unless noted, the call rests on the fitted dose curve.

Legend:
[1] = qHTS drug screen for cell cycle checkpoint inhibitors in PARPi-resistant BRCA-mutant ovarian cancer cell lines. (AID 1963452); settings: PEO1/OlaR viability, CellTiter-Glo luminescence, 96 h, stronger effect = lower value
Procedure, shortened: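 PEO1, PEO4 and PEO1/OlaR ovarian cancer cells, 600 per well, exposed 96 h at 37C to a dilution series. Viability read by CellTiter-Glo luminescence, normalized to DMSO and empty wells; activity summarized as Z-AUC.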

[2] = qHTS for identification of novel therapeutic agents for treatment of microphthalmiaassociated transcription factor (MiT) renal cell carcinoma (RCC) (AID 1963991); settings: CellTiter-Glo, 48 h; for z-score: stronger effect = lower value; for Potency: active = Z-AUC below -0.8 in all three lines; further: potency means the concentration at half of the fitted maximal effect;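 on z-score: curves scaled with 100% = DMSO viability and 0% = empty wells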
Procedure, shortened: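 UOK109/UOK124/UOK145 (TFE3 fusions, three partners); 500 cells/well; MIPE v4.0, 1912 cpds, 11 conc.; 48 h, 37 C; CellTiter-Glo, 15 min RT; lum. Norm.: DMSO 100%, empty 0%.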

[3] = qHTS profiling for inhibitors of Plasmodium falciparum proliferation (AID 504749; active means well fitted inhibition curve with a large enough effect; further: potency means the concentration at half of the fitted maximal effect;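 on activity, negative = inhibition: 0% = DMSO vehicle and full inhibition = artemisinin control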; on all read-outs here: nearly all actives have a fitted effect of over 60% in size); settings: P. falciparum in erythrocytes, SYBR Green DNA, 72 h; for activity, negative = inhibition: at 28.7 µM (top of the series)
Procedure, shortened: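 In a 72 h erythrocytic culture (37 C, humidified, 5% CO2) at 2.5% hematocrit and 0.3% starting parasitemia, compounds were tested; SYBR Green I in detergent lysis buffer stained parasite DNA overnight.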

[4] = measured here: PEO1 parental Z-AUC
[5] = TFE3-RCC UOK109 viability, measured here: UOK109 Z-AUC
[6] = TFE3-RCC viability, measured here: UOK124 Z-AUC
[7] = TFE3-RCC viability, measured here: UOK145 Z-AUC

COc1ccc(Cc2ccc(NC(N)=O)cc2)cc1-c1cccc(Cl)c1
Z-AUC [1]: 0.65 (inactive) | Z-AUC [1, 4]: -0.098 | Z-AUC ([1]; measured here: PEO4 Z-AUC): 0.315 | z-score [2, 5]: 0.762 | z-score [2, 6]: 0.853 | z-score [2, 7]: 0.582

CC(C)(C)COc1ccc(-n2cc(C(=O)O)cn2)cc1C#N
z-score [2, 5]: 1.01 | z-score [2, 6]: 0.953 | z-score [2, 7]: 0.498

CC1=C(/C=C/C(C)=C/C=C/C(C)=C/C(=O)Nc2ccc(O)cc2)C(C)(C)CCC1
Z-AUC [1]: 0.685 (inactive) | Z-AUC [1, 4]: 0.437 | Z-AUC ([1]; measured here: PEO4 Z-AUC): 0.121 | Potency ([3]; parasite line A): 11.2 µM (active) | Potency ([3]; parasite line B): 10 µM (active)

CCC(=O)O[C@]1(C(=O)CO)CC[C@H]2[C@@H]3CCC4=CC(=O)CC[C@]4(C)[C@@H]3CC[C@@]21C
z-score [2, 5]: 1.05 | z-score [2, 6]: 0.404 | z-score [2, 7]: 0.464

COC1CCC(N(C(=O)C2CCC(C)CC2)c2cc(C3=CCCCC3)sc2C(=O)O)CC1 (centres undefined)
Z-AUC [1]: -0.412 (inactive) | Z-AUC [1, 4]: -0.941 | Z-AUC ([1]; measured here: PEO4 Z-AUC): -0.935 | z-score [2, 5]: 0.459 | z-score [2, 6]: 1.37 | z-score [2, 7]: 0.333

CCOc1ccc(Nc2nc(-c3c(C)nc4ccccn34)cs2)cc1
Z-AUC [1]: -0.0903 (inactive) | Z-AUC [1, 4]: -0.777 | Z-AUC ([1]; measured here: PEO4 Z-AUC): 0.137 | Potency ([2]; TFE3-RCC UOK109 viability): 0.00235 µM (active) | z-score [2, 5]: -1.91 | z-score [2, 6]: -2.79 | z-score [2, 7]: -1.17

O=C(O)c1ccccc1C(=O)Nc1ccc(-c2ccccc2)cc1
Z-AUC [1]: 1.24 (inactive) | Z-AUC [1, 4]: 0.724 | Z-AUC ([1]; measured here: PEO4 Z-AUC): 0.552 | z-score [2, 5]: 0.921 | z-score [2, 6]: 0.86 | z-score [2, 7]: 0.469

O=C(O)c1c(Cl)c(Cl)c(Cl)c(Cl)c1-c1c2cc(I)c(=O)c(I)c-2oc2c(I)c(O)c(I)cc12
Z-AUC [1]: 0.15 (inactive) | Z-AUC [1, 4]: 0.353 | Z-AUC ([1]; measured here: PEO4 Z-AUC): 0.104 | activity, negative = inhibition ([3]; parasite line A): 1.68% (inactive) | activity, negative = inhibition ([3]; parasite line B): 2.35% (inactive)

C[C@]12CC[C@@H]3c4ccc(O)cc4C[C@@H](CCCCCCCCCS(=O)CCCC(F)(F)C(F)(F)F)[C@H]3[C@H]1CC[C@H]2O (some centres undefined)
z-score [2, 5]: 1.23 | z-score [2, 6]: 0.607 | z-score [2, 7]: 0.767

CC(C)(C)c1cc(C(=O)O)c(NC(=O)Nc2ccc3[nH]ncc3c2)s1
Z-AUC [1]: -0.548 (inactive) | Z-AUC [1, 4]: -0.418 | Z-AUC ([1]; measured here: PEO4 Z-AUC): -0.766 | z-score [2, 5]: 0.185 | z-score [2, 6]: -0.00808 | z-score [2, 7]: 0.16

c1ccc2c(-c3cnn4cc(-c5ccc(N6CCNCC6)cc5)cnc34)ccnc2c1
Z-AUC [1]: -0.163 (inactive) | Z-AUC [1, 4]: -0.568 | Z-AUC ([1]; measured here: PEO4 Z-AUC): -0.419 | Potency ([2]; TFE3-RCC UOK109 viability): 18.7 µM (active) | z-score [2, 5]: -0.898 | z-score [2, 6]: -1.42 | z-score [2, 7]: -1.11

O=c1ccn([C@@H]2O[C@H](CO)[C@H](O)[C@H]2O)c(=O)[nH]1
z-score [2, 5]: 0.533 | z-score [2, 6]: 0.584 | z-score [2, 7]: 0.624

O=C(O)C=Cc1ccc(O)c(O)c1
z-score [2, 5]: 1.03 | z-score [2, 6]: 0.19 | z-score [2, 7]: 0.564

CCc1ccc(C=C2SC(=S)NC2=O)cc1
z-score [2, 5]: -0.104 | z-score [2, 6]: 0.457 | z-score [2, 7]: -0.976

CN(C)c1cc(NC(=O)CNC(C)(C)C)c(O)c2c1C[C@@H]1C[C@H]3[C@H](N(C)C)C(=O)C(C(N)=O)=C(O)[C@@]3(O)C(=O)C1=C2O
z-score [2, 5]: 1.85 | z-score [2, 6]: 0.166 | z-score [2, 7]: 0.881
